Measurements published in PubChem BioAssay (NCI).
About 79,000 compounds went through this panel and 15% of them were active in at least one assay; those are over-represented in the sample as a whole. The source made the active and inactive calls. No stated cut-off is given here; in the data, active means growth inhibition above about 70%; inactive means the rest.

Assay: NCI Yeast Anticancer Drug Screen. Data for the cln2 rad14 strain (AID 165);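 further: 0% = growth equal to vehicle treated cultures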
Conditions: S. cerevisiae cln2 rad14 strain, at 50.0 µM, hits give high values
Method in brief: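 Compounds are applied to the cln2 rad14 yeast strain, and growth is then compared with that of vehicle-treated cultures to give inhibition.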

Which growth inhibition does the source give for `COc1ccc2c(C)[n+]3ccc4cc(OC)c(OC)cc4c3cc2c1` (tested in a mixture with another compound) here?
The growth inhibition was -6.7% (inactive).

Which growth inhibition does the source give for `CC12CCC(C(S(=O)(=O)O)C1=O)C2(C)C` (stereo not given) (tested in a mixture with another compound) here?
The growth inhibition was -5.7% (inactive).

With `COc1ccc(OC)c(C(O)P(=O)(c2ccccc2)c2ccccc2)c1` (stereo not given) as the compound, how does the growth inhibition read?
Its growth inhibition is 12.2% (inactive).

For `COc1ccc(C(O)Cc2cc(=O)cc(-c3ccccc3)[nH]2)cc1` (stereo not given), which growth inhibition is on record?
Its growth inhibition is -40.3% (inactive).

Which growth inhibition does the source give for `COc1ccc(CCc2ccc(Cl)cc2)cc1` here?
The growth inhibition was 15.5% (inactive).

Which growth inhibition does the source give for `COC(=O)[C@@]1(C(C)CC(=O)O)CCCCC1=O` (stereo not given in full) here?
The growth inhibition was -7.35% (inactive).

With `CCOC(=O)COc1ccc(Cl)cc1C` as the compound, how does the growth inhibition read?
Its growth inhibition is 4.45% (inactive).

Which growth inhibition does the source give for `C=CCc1cc(C(=O)C(=O)c2cc(CC=C)c(OC(C)=O)c(OC)c2)cc(OC)c1OC(C)=O` here?
The growth inhibition was 6.8% (inactive).

With `CCOC(=O)Sc1nccn1C` as the compound, how does the growth inhibition read?
The growth inhibition was -4.7% (inactive).

For `OC(CSCc1ccccc1)c1ccccc1` (stereo not given), which growth inhibition is on record?
Its growth inhibition is -43% (inactive).

Which growth inhibition does the source give for `CC1CCCCN1P(N1CCCCC1C)N1CCCCC1C` (stereo not given) here?
Its growth inhibition is 25.6% (inactive).

Which growth inhibition does the source give for `O=C(O)CC(SSCc1ccccc1)C(=O)O` (stereo not given) here?
The growth inhibition was -12.2% (inactive).

With `COc1ccc(NC(=O)CC(=O)N2N=C(N(CCC#N)c3ccccc3Cl)CC2c2ccccc2)cc1` (stereo not given) as the compound, how does the growth inhibition read?
Its growth inhibition is 10.7% (inactive).

Which growth inhibition does the source give for `CC(=O)OC1CCC2C(C)(CCC3C2(C)CCC2(C)C4CC(C)(C)CCC4(C)CCC32C)C1C` (stereo not given) here?
Its growth inhibition is -38.1% (inactive).

Which growth inhibition does the source give for `CCN(CC)C(N)=Nc1cc2ccccc2c2ccccc12` here?
The growth inhibition was -45.5% (inactive).

With `CCOC(=O)CC/C(=C\NC(=O)c1ccccc1)NC(=O)c1ccccc1` as the compound, how does the growth inhibition read?
Its growth inhibition is 16.2% (inactive).

For `OCC(O)C(O)C(O)c1nn(-c2ccccc2)c2nc3ccccc3nc12` (stereo not given), which growth inhibition is on record?
The growth inhibition was 7.15% (inactive).

Which growth inhibition does the source give for `N#CC(c1ccc(O)cc1)N1CCN(C(C#N)c2ccc(O)cc2)CC1` (stereo not given) here?
The growth inhibition was -26.8% (inactive).

For `O=C(O)c1cccnc1-c1ccccc1`, which growth inhibition is on record?
The growth inhibition was -4.7% (inactive).

With `CCOC(=O)C(NC(N)=O)C(=O)OCC` as the compound, how does the growth inhibition read?
The growth inhibition was -34.7% (inactive).

With `CC(=O)Nc1ccccc1/C=C\c1ccccn1` as the compound, how does the growth inhibition read?
The growth inhibition was 1.25% (inactive).

For `CC(=O)OC(C)c1cc2c(s1)C(=O)c1sccc1C2=O` (stereo not given), which growth inhibition is on record?
Its growth inhibition is 89% (active).

With `C=C1CN(C2=NCCO2)C1` as the compound, how does the growth inhibition read?
The growth inhibition was -12.9% (inactive).

For `CCC(=O)C(=O)C1CCCCC1=O` (stereo not given), which growth inhibition is on record?
The growth inhibition was -9.05% (inactive).

Which growth inhibition does the source give for `CC(=O)c1cccc(NC(=O)c2c(Br)c(Br)c(Br)c(Br)c2C(=O)O)c1` here?
Its growth inhibition is 0.2% (inactive).

Which growth inhibition does the source give for `CN(/N=C/C=N/N(C)C1=NCCCCN1)C1=NCCCCN1` here?
The growth inhibition was 0.7% (inactive).

With `Cc1cc2c(cc1C)[n+](=O)c(C(=O)CC(=O)C(=O)Nc1ccccc1C)c(C)n2[O-]` as the compound, how does the growth inhibition read?
Its growth inhibition is 30.4% (inactive).

For `CCc1n[nH]c(=O)n1/N=C/c1c(O)ccc2ccccc12`, which growth inhibition is on record?
The growth inhibition was 9.05% (inactive).

With `CCc1cc2c(cc1C(=O)/C=C\c1cccc3ccccc13)C(C)(C)CCC2(C)C` as the compound, how does the growth inhibition read?
The growth inhibition was -20.1% (inactive).

For `Cc1nc2ccc(Br)cc2c(=O)n1-c1ccc(N=Cc2ccccc2Cl)cc1`, which growth inhibition is on record?
Its growth inhibition is 19.6% (inactive).

With `O=C1c2cccc3c(Br)ccc(c23)C(=O)N1CCCN1CCOCC1` as the compound, how does the growth inhibition read?
Its growth inhibition is 86.7% (active).

For `COc1cc(OC)c(NC(=O)CC2SC(N)=NC2=O)cc1Cl` (stereo not given), which growth inhibition is on record?
The growth inhibition was 11% (inactive).

For `CN1C(=O)C(O)Nc2ncncc21` (stereo not given), which growth inhibition is on record?
The growth inhibition was -45.7% (inactive).

Which growth inhibition does the source give for `BrC12c3ccccc3C(Br)(c3ccccc31)c1ccccc12` here?
The growth inhibition was -7.4% (inactive).

For `N#CC1=C(c2ccccc2)C(=C2Nc3ccccc3N2)C2S/C(=C\c3ccccc3)C(=O)N2C1=N` (stereo not given), which growth inhibition is on record?
The growth inhibition was -31.1% (inactive).

For `O=C(CCCCCCC(=O)ON1C(=O)CCC1=O)ON1C(=O)CCC1=O`, which growth inhibition is on record?
Its growth inhibition is 13.8% (inactive).

For `Cc1ccc(-c2cc(-c3ccco3)c(C#N)c(=O)[nH]2)cc1`, which growth inhibition is on record?
Its growth inhibition is 16.4% (inactive).

For `CCCCCC/C=C/C(N)=O`, which growth inhibition is on record?
The growth inhibition was 12.1% (inactive).

Which growth inhibition does the source give for `COc1ccc(OC)c(N=Cc2ccc(C=Nc3cc(OC)ccc3OC)cc2)c1` here?
Its growth inhibition is 4.7% (inactive).

With `O=C1c2c(ccc3c2CCC3)CC12Cc1cc3c(cc1C2)CCC3` as the compound, how does the growth inhibition read?
Its growth inhibition is 10.9% (inactive).

Assay: NCI Yeast Anticancer Drug Screen. Data for the bub3 strain (AID 167)
Conditions: S. cerevisiae bub3 mutant strain, at 50.0 µM, hits give high values
Method in brief: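 Part of a panel of yeast mutants defective in DNA damage repair or cell cycle regulation. Each strain is grown with compound, and inhibition is calculated relative to solvent-treated cultures.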

Which growth inhibition does the source give for `COc1ccc2c(C)[n+]3ccc4cc(OC)c(OC)cc4c3cc2c1` (tested in a mixture with another compound) here?
The growth inhibition was 22.5% (inactive).

With `CC12CCC(C(S(=O)(=O)O)C1=O)C2(C)C` (stereo not given) (tested in a mixture with another compound) as the compound, how does the growth inhibition read?
Its growth inhibition is -0.6% (inactive).

Which growth inhibition does the source give for `COc1ccc(OC)c(C(O)P(=O)(c2ccccc2)c2ccccc2)c1` (stereo not given) here?
Its growth inhibition is 27.1% (inactive).

With `COc1ccc(C(O)Cc2cc(=O)cc(-c3ccccc3)[nH]2)cc1` (stereo not given) as the compound, how does the growth inhibition read?
The growth inhibition was 9.85% (inactive).

With `COc1ccc(CCc2ccc(Cl)cc2)cc1` as the compound, how does the growth inhibition read?
Its growth inhibition is -17.6% (inactive).

For `COC(=O)[C@@]1(C(C)CC(=O)O)CCCCC1=O` (stereo not given in full), which growth inhibition is on record?
The growth inhibition was -20.8% (inactive).

Which growth inhibition does the source give for `CCOC(=O)COc1ccc(Cl)cc1C` here?
The growth inhibition was 6.8% (inactive).

Which growth inhibition does the source give for `C=CCc1cc(C(=O)C(=O)c2cc(CC=C)c(OC(C)=O)c(OC)c2)cc(OC)c1OC(C)=O` here?
Its growth inhibition is -5.85% (inactive).

With `CCOC(=O)Sc1nccn1C` as the compound, how does the growth inhibition read?
The growth inhibition was -13.2% (inactive).

With `OC(CSCc1ccccc1)c1ccccc1` (stereo not given) as the compound, how does the growth inhibition read?
The growth inhibition was -2.2% (inactive).

For `CC1CCCCN1P(N1CCCCC1C)N1CCCCC1C` (stereo not given), which growth inhibition is on record?
The growth inhibition was 23.4% (inactive).

For `O=C(O)CC(SSCc1ccccc1)C(=O)O` (stereo not given), which growth inhibition is on record?
The growth inhibition was 12.7% (inactive).

Which growth inhibition does the source give for `COc1ccc(NC(=O)CC(=O)N2N=C(N(CCC#N)c3ccccc3Cl)CC2c2ccccc2)cc1` (stereo not given) here?
The growth inhibition was -4.55% (inactive).

Which growth inhibition does the source give for `CC(=O)OC1CCC2C(C)(CCC3C2(C)CCC2(C)C4CC(C)(C)CCC4(C)CCC32C)C1C` (stereo not given) here?
Its growth inhibition is -0.05% (inactive).

With `CCN(CC)C(N)=Nc1cc2ccccc2c2ccccc12` as the compound, how does the growth inhibition read?
Its growth inhibition is 8.55% (inactive).

For `CCOC(=O)CC/C(=C\NC(=O)c1ccccc1)NC(=O)c1ccccc1`, which growth inhibition is on record?
The growth inhibition was -9.55% (inactive).

Which growth inhibition does the source give for `OCC(O)C(O)C(O)c1nn(-c2ccccc2)c2nc3ccccc3nc12` (stereo not given) here?
The growth inhibition was 11.3% (inactive).

For `N#CC(c1ccc(O)cc1)N1CCN(C(C#N)c2ccc(O)cc2)CC1` (stereo not given), which growth inhibition is on record?
The growth inhibition was -25.2% (inactive).

For `O=C(O)c1cccnc1-c1ccccc1`, which growth inhibition is on record?
The growth inhibition was -12.9% (inactive).

Which growth inhibition does the source give for `CCOC(=O)C(NC(N)=O)C(=O)OCC` here?
The growth inhibition was 21.9% (inactive).

With `CC(=O)Nc1ccccc1/C=C\c1ccccn1` as the compound, how does the growth inhibition read?
The growth inhibition was -5.1% (inactive).

For `CC(=O)OC(C)c1cc2c(s1)C(=O)c1sccc1C2=O` (stereo not given), which growth inhibition is on record?
Its growth inhibition is 89.3% (active).

With `C=C1CN(C2=NCCO2)C1` as the compound, how does the growth inhibition read?
Its growth inhibition is -13.6% (inactive).

With `CCC(=O)C(=O)C1CCCCC1=O` (stereo not given) as the compound, how does the growth inhibition read?
The growth inhibition was -17.6% (inactive).

For `CC(=O)c1cccc(NC(=O)c2c(Br)c(Br)c(Br)c(Br)c2C(=O)O)c1`, which growth inhibition is on record?
Its growth inhibition is -0.25% (inactive).

For `CN(/N=C/C=N/N(C)C1=NCCCCN1)C1=NCCCCN1`, which growth inhibition is on record?
Its growth inhibition is 7.55% (inactive).

With `Cc1cc2c(cc1C)[n+](=O)c(C(=O)CC(=O)C(=O)Nc1ccccc1C)c(C)n2[O-]` as the compound, how does the growth inhibition read?
Its growth inhibition is 47.3% (inactive).

With `CCc1n[nH]c(=O)n1/N=C/c1c(O)ccc2ccccc12` as the compound, how does the growth inhibition read?
Its growth inhibition is 6% (inactive).

For `CCc1cc2c(cc1C(=O)/C=C\c1cccc3ccccc13)C(C)(C)CCC2(C)C`, which growth inhibition is on record?
Its growth inhibition is -3.5% (inactive).

With `Cc1nc2ccc(Br)cc2c(=O)n1-c1ccc(N=Cc2ccccc2Cl)cc1` as the compound, how does the growth inhibition read?
Its growth inhibition is 2.6% (inactive).

Which growth inhibition does the source give for `O=C1c2cccc3c(Br)ccc(c23)C(=O)N1CCCN1CCOCC1` here?
Its growth inhibition is 92.5% (active).

For `COc1cc(OC)c(NC(=O)CC2SC(N)=NC2=O)cc1Cl` (stereo not given), which growth inhibition is on record?
Its growth inhibition is 25.4% (inactive).

Which growth inhibition does the source give for `CN1C(=O)C(O)Nc2ncncc21` (stereo not given) here?
Its growth inhibition is 2.45% (inactive).

Which growth inhibition does the source give for `BrC12c3ccccc3C(Br)(c3ccccc31)c1ccccc12` here?
Its growth inhibition is -5.3% (inactive).

Which growth inhibition does the source give for `N#CC1=C(c2ccccc2)C(=C2Nc3ccccc3N2)C2S/C(=C\c3ccccc3)C(=O)N2C1=N` (stereo not given) here?
The growth inhibition was 4.45% (inactive).

For `O=C(CCCCCCC(=O)ON1C(=O)CCC1=O)ON1C(=O)CCC1=O`, which growth inhibition is on record?
The growth inhibition was -24.4% (inactive).

With `Cc1ccc(-c2cc(-c3ccco3)c(C#N)c(=O)[nH]2)cc1` as the compound, how does the growth inhibition read?
The growth inhibition was -10% (inactive).

With `CCCCCC/C=C/C(N)=O` as the compound, how does the growth inhibition read?
Its growth inhibition is -20.2% (inactive).

Which growth inhibition does the source give for `COc1ccc(OC)c(N=Cc2ccc(C=Nc3cc(OC)ccc3OC)cc2)c1` here?
Its growth inhibition is -9% (inactive).

For `O=C1c2c(ccc3c2CCC3)CC12Cc1cc3c(cc1C2)CCC3`, which growth inhibition is on record?
The growth inhibition was -0.5% (inactive).
